Results filed as inconclusive are left out. The source made the active and inactive calls. Calls come from the whole dose curve; as a rule, active = well fitted curve in the direction sought with a large enough effect; inconclusive = small, poorly fitted or top-dose-only effect, or another doubt; inactive = no such curve, though single readings can be large; an effect the other way counts as inactive or inconclusive.

Test [1] addresses Metallo-beta-lactamase type 2 (Klebsiella pneumoniae) (UniProt C7C422). Nature of the test: qHTS to identify inhibitors of the New Delhi Metallo-beta-lactamase (NDM): assay validation screen against the NCATS LOPAC Collection (AID 1794843). Note: series mostly up to about 38 µM. Put shortly:
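Absorbance at 485 nm from nitrocefin turnover (50 uM solution added), read at plateau, gives the read-out. Compounds in DMSO were incubated first with 2 nM final NDM-1 in pH 7.0 HEPES buffer containing 1 uM ZnSO4 and 0.01% Tween20.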

Test [2] concerns the target Glutathione peroxidase 1 (Homo sapiens) (UniProt P07203). Nature of the test: Primary qHTS Assay for Inhibitors of Recombinant Selenoprotein Glutathione Peroxidase 1 (GPX1) (AID 1845191). Note: nearly all actives have a fitted effect of over 65% in size. Note: potency is the fitted concentration of half-maximal effect. A digest of the protocol:
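GPX1 10 nM, GR 100 nM, GSH 1 mM, NADPH 0.5 mM, CHP 0.5 mM (final). 30-min cpd preincubation, RT. Ex340/Em450 read t=0, t=15 min.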
On the technique in general: In qHTS, concentration-response curves come from the screen itself.

Test [3] deals with Phospholipid hydroperoxide glutathione peroxidase GPX4 (Homo sapiens) (UniProt P36969). Nature of the test: Primary qHTS Assay for Inhibitors of Recombinant Selenoprotein Glutathione Peroxidase 4 (GPX4) (AID 1845192). Note: nearly all actives have a fitted effect of over 65% in size. Put shortly: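 qHTS, GR-coupled: GPX4 200 nM + cpd 30 min RT → GSH 1 mM, NADPH 0.5 mM, GR 100 nM → CHP 0.5 mM start; fluor 340/450 at t0 and t15 min; no-enzyme wells as control.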

Test [4] deals with Luciferin 4-monooxygenase (Photinus pyralis) (UniProt P08659). Briefly: Primary firefly luciferase (FLuc) qHTS assay for identification of artifact compounds. (AID 1845220). Note: nearly all actives have a fitted effect of over 60% in size. Put shortly: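 Reaction readout was CCD-imaged luminescence, taken 5 min after adding 10 nM purified firefly enzyme to compound-treated wells holding 10 uM luciferin and ATP in pH 7.6 buffer.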
A short description of test [5]: Primary fluorescence-based thiol-reactive (MSTI) qHTS assay for identification of artifact compounds. (AID 1845221).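 Note: series mostly up to about 54 µM; thiol-reactive compounds lower the probe fluorescence signal; nearly all actives have a fitted effect of over 65% in size.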 A digest of the protocol:
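qHTS titration of compound; 4 uM MSTI, PBS pH 7.4, 2% DMSO; 1 h RT, dark; fluorescence 525/598 nm; normalized to Acetyl-MSTI and MSTI; 4-parameter Hill fit.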

Chain of Metallo-beta-lactamase type 2 (Klebsiella pneumoniae) (C7C422 whole entry, looked up): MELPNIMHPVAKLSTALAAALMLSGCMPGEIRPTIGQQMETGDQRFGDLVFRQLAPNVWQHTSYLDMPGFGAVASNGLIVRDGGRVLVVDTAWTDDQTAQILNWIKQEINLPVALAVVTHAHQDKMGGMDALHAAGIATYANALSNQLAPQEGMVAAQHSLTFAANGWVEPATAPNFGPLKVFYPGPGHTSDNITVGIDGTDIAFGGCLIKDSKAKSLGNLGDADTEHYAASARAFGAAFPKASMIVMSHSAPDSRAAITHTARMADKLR
Chain of Phospholipid hydroperoxide glutathione peroxidase GPX4 (Homo sapiens) (P36969 whole entry, looked up): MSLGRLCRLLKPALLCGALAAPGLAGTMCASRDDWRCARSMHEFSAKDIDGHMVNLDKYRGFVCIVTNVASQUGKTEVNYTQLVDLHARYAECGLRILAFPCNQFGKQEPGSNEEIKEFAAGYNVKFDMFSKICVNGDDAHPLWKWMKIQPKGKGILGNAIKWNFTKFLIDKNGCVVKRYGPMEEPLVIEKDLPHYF
Chain of Glutathione peroxidase 1 (Homo sapiens) (P07203 whole entry, looked up): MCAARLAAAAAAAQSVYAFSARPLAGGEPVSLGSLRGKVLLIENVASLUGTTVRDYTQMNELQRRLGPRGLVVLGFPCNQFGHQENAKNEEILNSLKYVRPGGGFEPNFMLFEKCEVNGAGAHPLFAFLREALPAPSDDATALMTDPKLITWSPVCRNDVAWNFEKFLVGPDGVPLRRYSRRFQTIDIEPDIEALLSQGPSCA

Consider `NC(=O)C1=CN(C2OC(COP(=O)(O)OP(=O)(O)OC[C@H]3O[C@@H](n4cnc5c(N)ncnc54)[C@H](OP(=O)(O)O)[C@@H]3O)C(O)C2O)C=CC1` (some centres not stated), for which the Potency entry in test [1], in test [2] and in test [3] was “inactive” in each case.
For `COC1=C(OC)C(=O)c2ccccc2C1=O`, the Potency result in test [1], in test [2] and in test [3] was “inactive” each time.
As for `CNC(=O)[C@H]1O[C@@H](n2cnc3c(NCc4cccc(I)c4)ncnc32)[C@H](O)[C@@H]1O`, the Potency result in test [1], in test [2] and in test [3] was “inactive” throughout.
With `CN(C)CCC(c1ccc(Cl)cc1)c1ccccn1` (configuration not stated), the Potency entry in test [1], in test [2] and in test [3] was “inactive” in each case.
With `O=C1NCc2c1c1c3ccccc3[nH]c1c1[nH]c3ccccc3c21`, the Potency result in test [1], in test [2] and in test [3] was “inactive” each time.
On to `NC(CCCP(=O)(O)O)C(=O)O` (configuration not stated), for which the Potency result in test [1], in test [2] and in test [3] was “inactive” in each case.
With `C[C@@H](CN1CCC(Cc2ccccc2)CC1)[C@@H](O)c1ccc(O)cc1`, the Potency entry in test [1], in test [2] and in test [3] was “inactive” each time.
Take `NC[C@@H]1O[C@H](C23CC4CC(CC(C4)C2)C3)Cc2c1ccc(O)c2O`: the Potency entry in test [1], in test [2] and in test [3] was “inactive” each time.
With `NC(=O)C(=O)O`, the Potency entry in test [1], in test [2] and in test [3] was “inactive” each time.
Take `COc1ccccc1CN[C@@H]1CCCN[C@@H]1c1ccccc1`: the Potency entry in test [1], in test [2] and in test [3] was “inactive” each time.
Turning to `CC1CN(S(=O)(=O)c2cccc3cnccc23)CCN1` (configuration not stated), the Potency result in test [1], in test [2] and in test [3] was “inactive” in each case.
As to `COc1ccc(/C=C2\COc3ccc(C)cc3C2=O)cc1O`, the Potency result in test [1], in test [2] and in test [3] was “inactive” each time.
Take `O=c1[nH]c2cc([N+](=O)[O-])c([N+](=O)[O-])cc2[nH]c1=O`: the Potency entry in test [1], in test [2] and in test [3] was “inactive” in each case.
In the case of `O=C1NC(O)=NC1(c1ccccc1)c1ccccc1`, the Potency entry in test [1], in test [2] and in test [3] was “inactive” each time.
Turning to `Nc1ccn([C@@H]2O[C@H](CO)[C@@H](O)[C@@H]2O)c(=O)n1`, the Potency result in test [1], in test [2] and in test [3] was “inactive” throughout.
As to `C[N+](C)(C)CCOP(=O)(O)OP(=O)([O-])OC[C@H]1O[C@@H](n2ccc(N)nc2=O)[C@H](O)[C@@H]1O`, the Potency entry in test [1], in test [2] and in test [3] was “inactive” each time.
For the molecule `NCCSSCCN`, the Potency result in test [1], in test [2] and in test [3] was “inactive” each time.
Regarding `CC(=O)/C=C1\C(=O)N(C)c2ccccc21`, the Potency result in test [1], in test [2] and in test [3] was “inactive” each time.
For `CCN(CC)c1ncnc2c1ncn2[C@@H]1O[C@H](COP(=O)(O)OP(=O)(O)C(Br)(Br)P(=O)(O)O)[C@@H](O)[C@H]1O`, the Potency result in test [1], in test [2] and in test [3] was “inactive” in each case.
Turning to `O=S(=O)(c1cccc2c(I)cccc12)N1CCCNCC1`, the Potency entry in test [1], in test [2] and in test [3] was “inactive” throughout.
On to `Nc1nc2ccc(Cl)cc2n2c(-c3ccccc3)nnc12`, for which the Potency result in test [1], in test [2] and in test [3] was “inactive” each time.
For the molecule `NCC1OC(O[C@H]2[C@H](O)[C@@H](OC3C(O)C(N)CC(N)C3OC3OC(CO)C(O)C(O)C3N)O[C@@H]2CO)C(N)C(O)C1O` (some centres not stated), the Potency result in test [1], in test [2] and in test [3] was “inactive” throughout.
For the molecule `O=C(O)c1cc([N+](=O)[O-])ccc1NCCCc1ccccc1`, the Potency entry in test [1], in test [2] and in test [3] was “inactive” throughout.
`O=Nc1ccc2oc(=O)ccc2c1`: the Potency entry in test [1], in test [2] and in test [3] was “inactive” in each case.
For `OC[C@H]1O[C@@H](n2cnc3c(NC4CCCC4)ncnc32)[C@H](O)[C@@H]1O`, the Potency result in test [1], in test [2] and in test [3] was “inactive” throughout.
With `Oc1cc(O)cc(/C=C/c2ccc(O)c(O)c2)c1`, the Potency result in test [1], in test [2] and in test [3] was “inactive” throughout.
For the molecule `Clc1ccc(N2CCN(Cc3c[nH]c4ncccc34)CC2)cc1`, the Potency result in test [1], in test [2] and in test [3] was “inactive” in each case.
For `CN(C)c1nc(N)c(C(=O)N=C(N)N)nc1Cl`, the Potency entry in test [1], in test [2] and in test [3] was “inactive” in each case.
As to `CO/N=C(\C(=O)N[C@@H]1C(=O)N2C(C(=O)O)=C(COC(C)=O)CS[C@H]12)c1csc(N)n1`, the Potency entry in test [1] and in test [3] was “inactive” throughout. Besides, the Potency in test [2] was 8.06 µM (active).
For the molecule `CCN1/C(=C/C(C)=O)Sc2ccc(OC)cc21`, the Potency result in test [1], in test [2] and in test [3] was “inactive” throughout.
Consider `Cn1c(=O)c(-c2c(Cl)cccc2Cl)cc2cnc(Nc3ccc(N4CCOCC4)cc3)nc21`, for which the Potency result in test [1], in test [2] and in test [3] was “inactive” in each case.
As for `CO[C@H]1O[C@@H]2O[C@]3(C)CC[C@@H]4[C@@H](C)CC[C@H]([C@H]1C)[C@]24OO3`, the Potency result in test [1], in test [2] and in test [3] was “inactive” in each case.
Turning to `CCCC(=O)OC[C@@H](OC(=O)CCC)[C@@H](OC(=O)CCC)[C@H](Cn1c2nc(=O)[nH]c(=O)c-2nc2cc(C)c(C)cc21)OC(=O)CCC`, the Potency result in test [2] is “inactive”.
In the case of `O=C(Nc1ccc2[nH]ncc2c1)C1CCC1`, the Potency entry in test [1], in test [2], in test [3] and in test [4] was “inactive” in each case. In test [5], the call was inactive.
With `O=C(Nc1ccc2c(c1)CCN(Cc1ncn[nH]1)C2)c1ccccc1-c1ccc(C(F)(F)F)cc1`, the Potency result in test [1], in test [2], in test [3] and in test [4] was “inactive” each time. In test [5], the call was inactive.
